Measurements from ChEMBL document CHEMBL3988442, “University of Dundee, Small-Polar-MMV Screening Library” (2021).
In all, about 48,000 compounds went through this assay and about 13,000 (27%) showed an effect of 50% or more. Some of the results follow.

system: Wolbachia pipientis; experiment: Anti-Wolbachia Cell-Based Screen; type: functional; design: scale not given: in the data most compounds retested in dose-response had high values; details: 5 µM

| SMILES | Percent Effect [%] |
| --- | --- |
| O=C(O)C(F)(F)F.O=C(c1cc[nH]n1)N1CC[C@@H]2CN(Cc3ccccc3)S(=O)(=O)[C@@H]2CC1 | -14 |
| Cc1noc([C@@H]2C[C@H]3OCC[C@H]3N(Cc3ccoc3)C2)n1 | 14.51 |
| Cc1nc(O)cc(C2CCN(Cc3cccc(F)c3F)C2)n1.O=C(O)CC(O)(CC(=O)O)C(=O)O (stereo unspecified) | -5.944 |
| CCc1nnc(CN2CCCC(c3cc(C(F)(F)F)[nH]n3)C2)o1 (stereo unspecified) | -1.93 |
| OC[C@@H](O)CN(CCC(F)(F)F)c1ncc(Br)cn1 | 8.436 |
| CN(CCOc1cccc(F)c1)Cc1nc2c(cnn2C)c(=O)[nH]1 | 123 |
| CC(C)c1noc(CCNC(=O)C2COc3ccccc3C2)n1 (stereo unspecified) | -14.38 |
| CCc1csc(C2CCCN(C(=O)c3cc(C4CC4)[nH]n3)C2)n1 (stereo unspecified) | 98.97 |
| Cn1cc(C2CCCN2C(=O)Cc2coc(-c3ccccc3)n2)cn1 (stereo unspecified) | -3.572 |
| Cn1ccnc1CN1CC[C@@H](NS(C)(=O)=O)[C@@H]1Cc1ccccc1.O=C(O)C(F)(F)F | 9.127 |
| Cc1cnn(CC2CCCCN2C(=O)c2ccc3[nH]c(=O)[nH]c3c2)c1 (stereo unspecified) | 108.3 |
| Cc1cccc(S(=O)(=O)N2Cc3c(CN(C)C)nn(C)c3C2)c1 | -7.774 |
| Cc1cccc(N2CCC3(CCCN3Cc3cn(C)nc3C)CC2)n1 | -1.763 |
| CCN(CC)S(=O)(=O)NC(=O)c1cc(C)n(-c2ccccc2)n1 | 6.675 |
| COCCN(Cc1ccc(C)cc1)Cc1c[nH]cn1 | -2.598 |
| Cc1nnc(CN2CCC(N(C)Cc3nnc(C4CC4)n3C)C2)o1 (stereo unspecified) | -3.428 |
| OCC1(Cc2ccc(Cl)cc2)CCN(Cc2cccnc2)CC1 | -27.42 |
| CC(NC(=O)c1coc(COc2cccc(F)c2)n1)c1nnc(N)s1 (stereo unspecified) | -13.23 |
| c1cnc(N2CCCC(c3csc(Nc4cnccn4)n3)C2)nc1 (stereo unspecified) | 106 |
| Cl.N#Cc1cnc2ccccc2c1N1CCN(CCC(=O)O)CC1 | -4.307 |
| COc1cccc2cc(CNC(C)(C)C(=O)N3CCC(O)CC3)oc12 | -3.796 |
| CNC(=O)NC(=O)C(C)Nc1ccccc1OCCOC (stereo unspecified) | -4.777 |

| SMILES | Percent Effect [%] |
| --- | --- |
| CN(C)C1Cc2ccccc2N(S(=O)(=O)c2ccccc2C#N)C1 (stereo unspecified) | -15.96 |
| CC(NS(C)(=O)=O)C(=O)Nc1ccc2oc(C3CC3)nc2c1 (stereo unspecified) | -12.46 |
| Cc1cc(CN(C)C(=O)NCc2ccccn2)no1 | 9.808 |
| O=c1n(CCNCc2ccc(-c3ccccc3)cc2)nc2ccccn12 | 92.23 |
| Cc1n[nH]c(C)c1C1CCCN1C(=O)CNC(=O)C(C)(C)C (stereo unspecified) | 1.097 |
| CC(NC(=O)Nc1nncs1)C(=O)NC1CCCC1 (stereo unspecified) | 12.84 |
| Cc1cc(C[S+]([O-])CC(=O)NCc2ccccc2)no1 (stereo unspecified) | 111.1 |
| Cc1noc(C)c1CN1C[C@@H](NS(=O)(=O)N(C)C)[C@H](C(C)C)C1 | -5.186 |
| CC(=O)c1cnc(NCCN2CCCC(c3ccccc3)C2)nc1C (stereo unspecified) | 111.1 |
| COc1ccc(Br)c(C(=O)NCC2CCN(C(=O)c3ccoc3)CC2)c1 | -6.269 |
| CS(=O)(=O)N1CCc2ccc(=O)n(CCN3CCCC3)c2CC1.O=C(O)C(F)(F)F | 96.15 |
| Cc1nc(C(C)(C)NC(=O)Nc2cccc(C#N)c2)no1 | -15.63 |
| Cc1cc2nc(C(C)C)cc(NCCc3cccn3C)n2n1 | 113.2 |
| Cc1cnc(CC2COCCN(Cc3nccn3C)C2)cn1 (stereo unspecified) | 117.2 |
| CC(C)N(C)Cc1cncc2c1CCN(C(=O)c1ccccc1F)C2.Cl.Cl | -2.748 |
| O=C(c1ccoc1)N1CCC2(C1)CN(c1nccs1)C2 | -3.02 |
| COc1ccc(CN2CCN(c3nccnc3OC)CC2=O)cc1 | -6.7 |
| CN1CC2(CCN(C(=O)c3ccc4c(=O)n(C)cnc4c3)CC2)CC1=O | -1.826 |
| O=C1CCC2(CCCN(C(=O)c3ccc[nH]3)C2)CN1CCc1c[nH]cn1 (stereo unspecified) | -3.691 |
| CC(C(=O)N1CCOCC1)S(=O)(=O)Cc1nc(C(C)(C)C)no1 (stereo unspecified) | -2.634 |
| O=C(c1c[nH]c(=O)[nH]c1=O)N1CCCC(c2cnccn2)C1 (stereo unspecified) | 111.3 |
| CC(C)c1cc(C(=O)N2CCCC(n3cncn3)C2)n[nH]1 (stereo unspecified) | 96.9 |

| SMILES | Percent Effect [%] |
| --- | --- |
| Cl.NC(=O)CCc1cccc(C2CCNCC2)n1 | 115.3 |
| O=C(O)CN(C(=O)c1ccccc1)[C@H]1C[C@H]2CCOC[C@H]2C1 | 112.1 |
| OC1(CN2CCCCC2)CCN(Cc2c[nH]c(CC3CCCC3)n2)C1 (stereo unspecified) | 5.378 |
| COc1ccc(CN2CCN(CCn3ccnc3)CC2)cc1F | 154.2 |
| CC(C)(C)NC(=O)N1CCC(NC(=O)Cc2cccnc2)CC1 | -14.05 |
| CN(CC(=O)N(C)C1CCCCC1)Cc1nc2c(cnn2C)c(=O)[nH]1 | 2.622 |
| COc1ccc(CC(=O)N2CCCC(n3cc(C)cn3)C2)cc1F (stereo unspecified) | -2.795 |
| Fc1cnc(N2CCn3c(CN4CCCC4)nnc3C2)nc1.O=C(O)C(F)(F)F | -4.314 |
| Cn1ccc(C(=O)NC2CCC23CCN(C(=O)c2ccncc2)CC3)c1.O=C(O)C(F)(F)F (stereo unspecified) | -9.033 |
| CC(C)c1cnc(N2C[C@H](CO)C[C@H](CN3CCOCC3)C2)nc1 | -10.14 |
| c1cncc(-c2ccnn2CN2CCOCC2)c1 | -10.55 |
| Fc1ccccc1CN1CCCC2(CCN(c3ncccn3)CC2)C1.O=C(O)C(F)(F)F | 3.614 |
| Cc1nc(S(=O)(=O)CCn2cccn2)n(CC2CCCO2)c1C (stereo unspecified) | -14.31 |
| O=C(Nc1ccccc1)C1CCN(C(=O)COc2ccccc2F)CC1 | 17.88 |
| Cc1cnn(C2CCCN(C(=O)c3cnc4ccccc4n3)C2)c1 (stereo unspecified) | -3.195 |
| Cc1nn(C)c(Cl)c1C1CCCN1Cc1nnc(C2CC2)n1C (stereo unspecified) | -12.44 |
| CCc1oc(C(=O)OC)cc1Cn1cccc(C(F)(F)F)c1=O | 2.78 |
| Cc1ccc(N2C[C@H]3OCC[C@H]3[C@H](C(=O)NCC3CC3)C2)nn1.O=C(O)C(F)(F)F | 0.1783 |
| CN1C(=O)C(c2cccnc2)CC12CCN(Cc1nccs1)CC2 (stereo unspecified) | 106.4 |
| CN1CCOCC2(CCCN(C(=O)c3cn(C)cn3)C2)C1.O=C(O)C(F)(F)F (stereo unspecified) | -3.228 |
| CC(C(N)=O)N1CCc2onc(-c3cccc(F)c3)c2C1 (stereo unspecified) | 31.58 |
| CN1CCC(c2nnc(CN3CCC(O)CC3)n2C)CC1 | -6.188 |
